In PubChem BioAssay one finds composite z-score data, which are given here for 31 molecules.

Structures are written as SMILES.

This test relates to wheat germ agglutinin (Triticum aestivum), Alexa647-labelled. The test can be described thus: Alexa647-WGA lectin binding to printed small molecules – biochemical, small-molecule microarray, 635/667 nm fluorescence, artefact control for SMM control-protein annotation, profiling panel (AID 1140).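 Also: score merges 667 nm feature emission with signal to noise over triplicate slides.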 As to conditions: WGA-A647 binding, 635 nm fluorescence, higher = more signal.
`CCOC(=O)C1=NO[C@@]2(C=C(Br)C3(OCCCO3)[C@H]3O[C@H]32)C1` gave a composite z-score of 0.818. Consider `C#CCCCON=C1C[C@@H](O)[C@@H](O)[C@@H]2[C@@H]3C(=O)N(C(C)(C)C)C(=O)[C@@H]3CC[C@H]12`, for which the composite z-score is 0.903. In the case of `CO[C@@H]1COC(=O)[C@@H](C)COC(=O)[C@@H](C)NC(=O)CC=C[C@@H]1C`, the composite z-score was 0.224. To `COC(=O)CC=C[C@@H](C)[C@@H](C=NO[C@H](C)c1cn([C@H](CO)Cc2ccccc2)nn1)NS(=O)(=O)c1ccc(C)cc1` belongs 0.645; to `O=C(C=Cc1ccc2c(c1)OCO2)c1ccc(F)cc1`, -0.177.

With `CCOC(=O)[C@H](CC(C)C)NC(=O)CCC1CC(OC(=O)NCc2cccc3ccccc23)CC2(CCCC(COC(=O)NCCOC)O2)O1` (stereo partly specified), the composite z-score is 0.167. `C[C@@H]1C=CCC(=O)OC[C@H]2O[C@@H](C=C[C@@H]2O)[C@H](C)C=CCC(=O)OC1` gave a composite z-score of -0.513. Under `CCOC(=O)[C@H](CC(C)C)NC(=O)CCC1CC(OC(=O)NCc2cccc3ccccc23)CC2(CCCC(COC(=O)NCCCN3CCCC3=O)O2)O1` (stereo partly specified) stands 0.662. Under `CSCC[C@@H]1NC(=O)CC=C[C@@H](C)COC(=O)[C@@H](C)COC1=O` stands -1.71; under `COc1ccc(O[C@H]2C=C[C@@H](c3ccccc3)O[C@@H]2CON=C(C)CCN2CCc3nc(-c4ccccc4)c(-c4ccccc4)cc3C2)cc1`, 0.0216.

In turn, `C=COC[C@@H]1CN2[C@@H](CC[C@@H](C)[C@@H]2c2ccc(Br)cc2)C(=O)O1` had a composite z-score of -0.0681. For `COC(=O)CC=C[C@@H](C)[C@@H](C=NOCC[C@@H]1C=C[C@H](OC(C)=O)[C@@H](COC(C)=O)O1)NS(=O)(=O)c1ccc(C)cc1`, the composite z-score is -0.477.

`CCc1cc2c(nc1CC)CCN(CCC(C)=NOC[C@H]1O[C@H](c3ccccc3)C=C[C@@H]1Oc1ccc(OC)cc1)C2` gave a composite z-score of -0.0263.

For `CC(C)CON=C1C[C@@H](O)[C@@H](O)[C@@H]2[C@@H]3C(=O)N(C4CCCCC4)C(=O)[C@@H]3CC[C@@H]12`, the composite z-score came to 0.556. To `CCN1C(=O)[C@H]2[C@H]3[C@H](O)[C@H](O)CC(=O)[C@@H]3CC[C@H]2C1=O` belongs 0.187.

In the case of `COC(=O)C1=C(C)N(Cc2ccccc2)[C@]23O[C@](C(=O)OC)(C(=O)N2[C@@H]1c1ccccc1)C(C(=O)OC)=C3C(=O)OC`, the composite z-score was -0.0964. For the molecule `CC(C)=NO[C@H](C)c1cn([C@H](CO)Cc2ccccc2)nn1`, the composite z-score was -0.026. To `CON=Cc1ccc(C(=O)N2[C@H](c3ccc(C)cc3)[C@@H](C)CC[C@H]2C(=O)OC)cc1` belongs 0.112; to `CCN1C(=O)[C@@H]2[C@H]3C(=CC[C@@H]2C1=O)C1(OCCCO1)[C@H]1O[C@H]1[C@H]3O`, 0.692. Under `O=C(NN=C1C[C@@H](O)[C@@H](O)[C@@H]2[C@@H]3C(=O)N(C[C@@H]4CCCO4)C(=O)[C@@H]3CC[C@@H]12)OCc1ccccc1` stands -0.248; under `CC(CCN1CCc2nc(-c3ccccc3)c(-c3ccccc3)cc2C1)=NOC[C@@H](O)COCc1ccco1`, 0.679; under `O=C1[C@H]2[C@H]3[C@H](O)[C@H](O)CC(=NO[C@@H]4O[C@H](CO)[C@@H](O)[C@H](O)[C@H]4O)[C@H]3CC[C@H]2C(=O)N1c1cccc(Oc2ccccc2)c1`, 0.13. To `O=C1C[C@@H](O)[C@@H](O)[C@@H]2[C@@H]3C(=O)N(Cc4ccc5c(c4)OCO5)C(=O)[C@@H]3CC[C@H]12` belongs -0.203; to `COC(=O)[C@@H]1CC[C@@H](C)[C@H](c2ccc(Br)cc2)N1`, 0.0075; to `CCOC(=O)[C@H](CC(C)C)NC(=O)CCC1CC(OC(=O)NCCc2ccc(F)cc2)CC2(CCCC(COC(=O)NCC(c3ccccc3)c3ccccc3)O2)O1` (stereo partly specified), 0.737. Turning to `COC(=O)[C@H](C)NC(=O)CCC1CC(OC(=O)NCc2ccc3c(c2)OCO3)CC2(CCCC(COC(=O)NCc3cccc(C(F)(F)F)c3)O2)O1` (stereo partly specified), the composite z-score worked out at 0.613.

`CC(C)=CCCC(C)=CCON=C1C[C@@H](O)[C@@H](O)[C@@H]2[C@@H]3C(=O)N(C(C)(C)C)C(=O)[C@@H]3CC[C@@H]12` registered a composite z-score of 0.269.

The molecule `Cc1ccc(S(=O)(=O)NC(CCc2ccccc2)CC(=O)C(C)(C)C)cc1` (stereo unspecified) had a composite z-score of 0.693. On to `C#CCCCON=C1C[C@@H](O)[C@@H](O)[C@@H]2[C@@H]3C(=O)N(c4ccc(F)cc4F)C(=O)[C@@H]3CC[C@H]12`, for which the composite z-score came to 0.0156.

`COC(=O)[C@H](C)NC(=O)CCC1CC(OC(=O)NCc2ccc3c(c2)OCO3)CC2(CCCC(COC(=O)NCCc3ccccc3OC)O2)O1` (stereo partly specified) returned a composite z-score of 0.817. Under `CCCCC#C[C@@H]1C=C[C@H](Oc2ccc(C(=O)OC)cc2)[C@@H](COC(=O)OCC)O1` stands 0.276.
